# Assay results reported in PubChem BioAssay AID686978 (National Center for Advancing Translational Sciences (NCATS), 2013).
# “And” between values parts separate entries of the source, which are not always exact repeats. Equal values may be shown once. The whole screen tested about 420,000 compounds, of which about 64,000 (15%) were called active. Roughly 27% stayed inconclusive and do not appear here. A selection follows. A number with no mark means an inactive call. Calls come from the whole dose curve; as a rule, active = well fitted inhibition curve with a large enough effect; inconclusive = small, poorly fitted or top-dose-only effect; inactive = flat fitted curve, though single readings scatter.
# Test: qHTS for Inhibitors of human tyrosyl-DNA phosphodiesterase 1 (TDP1): qHTS in cells in absence of CPT; note: nearly all actives have a fitted effect of over 55% in size
# Conditions: DT40 Tdp1-/- hTDP1 cells, no CPT, ATP luminescence, 48 h; activity change, negative = growth inhibition: at 46.2 µM (top of the series)
# Source text: Human tyrosyl-DNA phosphodiesterase 1 (TDP1) is a novel repair gene, and we propose to use it as a new target for anticancer drug development. TDP1 is not an essential protein, but under treatment with topoisomerase I poison (camptothecin: CPT), TDP1 works as a critical factor for cell survival. To directly identify novel TDP1 inhibitors active in a cellular environment, we have knocked-out the Tdp1 gene in chicken DT40 cells (Tdp1-/-) and generated a complemented counterpart cells that contains a stable transfection of the human TDP1 gene (Tdp1-/-;hTDP1 cells). For the primary screen, Tdp1-/-;hTDP1 cells will be exposed to small molecules in the presence or absence of CPT, and their growth kinetics will be evaluated after 48 hours by measuring ATP activity. […] The hit compounds will then be evaluated in the presence or absence of CPT using Tdp1-/- cells. […] In tertiary assays, biochemical gel-based assays will be used to assess whether the hit compounds specifically target TDP1.
# To this end, we have screened this cell line against the MLSMR in two primary screens. In one screen we add CPT and in the other we screen in the absence of CPT; this AID represents the screen where CPT was absent.
# NIH Chemical Genomics Center [NCGC]
# NIH Molecular Libraries Probe Centers Network [MLPCN]
# Assay Submitter (PI): Yves Pommier, NCI
# DT40-hTDP1 cells without 20 nM Camptothecin (add 20 microL of DMSO in 1 L of cell culture medium) were dispensed at 400 cells/5microL/well in tissue culture treated 1536-well white wall/solid bottom assay plates (Greiner Bio-One North America, NC, U.S.A.) using a Multidrop Combi 8 channel dispenser (Thermo Fisher, Waltham, MA, USA). 23 nL compounds and controls were transferred using the pin tool (Kalypsys, San Diego, CA, USA) to the assay plates. The assay plates were then incubated at 37 masculineC for a minimum 48 hr. Three microL of Cell Titer Glo solution was added to the plates and incubated at RT in dark for 30 min. Luminescence was read using ViewLux (Perkin Elmer) with 1 sec exposure slow speed, high gain and 2x binning.
# % is set by controls: 0 for no effect and ±100 for the full control effect; potency is the fitted concentration of half-maximal effect.
Compound,Potency,"activity change, negative = growth inhibition [%]"
O=S(=O)(Cc1ccc(Cl)cc1Cl)c1ccc(Cl)cc1,1.03 µM (active),–
N#C/C(=C\c1cccc(F)c1)c1nc(-c2cc3c(ccc4ccccc43)oc2=O)cs1,–,-10
COc1c(F)c(F)c(-c2csc(N)n2)c(F)c1F,–,-28.9
CN(C(=O)COc1nnc(-c2cccs2)c(-c2cccs2)n1)c1ccccc1,18.4 µM (active),–
CCOc1ccc(/C=N\NC(=O)c2c(C)nc3cc(C)ccn23)cc1,–,-19
O=C(NCCCN1CCOCC1)c1cc(-c2cccc(O)c2)on1,–,-18.6
c1ccc2c(NC3C4CC5CC(C4)CC3C5)nc(N3CCOCC3)nc2c1 (stereo unspecified),20.6 µM (active),–
Cc1cn(COC/C=C/c2ccccc2)c(=O)[nH]c1=O,–,-2.88
CC(=O)Nc1ccc(C(=O)CSc2nnc(Cc3ccccc3)o2)cc1,–,-11.9
CCC(NC(=O)C1CCCC1)c1ccc(C)cc1 (stereo unspecified),–,-3.25
CCCCn1c(N)c(N(CC(C)C)C(=O)c2ccc(Br)o2)c(=O)[nH]c1=O,–,-34.5
Cc1sc2ncn(CC(=O)NCCN(C)C)c(=O)c2c1S(=O)(=O)N1CCC(C)CC1,–,1.52
COc1cccc(CNC(=O)C2CCN(S(=O)(=O)c3cccc4cccnc34)CC2)c1,–,-14.2
O=C(CN(CC1CCCO1)C(=O)CNS(=O)(=O)c1ccccc1)NCc1ccccc1 (stereo unspecified),–,-29.5
Cc1ccc(C)c(S(=O)(=O)N2CCN(c3ncnc4sccc34)CC2)c1,3.66 µM (active),–
COC(C[C@H](O)CC(=O)[C@@H](C)OCc1ccccc1)OC,–,-3.29
COc1cc(OC)c(NC(=O)c2cc(S(=O)(=O)N3CCCC3)cn2C)cc1Cl,–,-7.62
CCOc1ccc(Oc2nc(C)cc(OC)n2)nn1,–,-5.71
COC(=O)c1sccc1NS(=O)(=O)c1ccc(F)cc1F,–,-15.1
Cc1ccc(S(=O)(=O)Nc2ccc3ncccc3c2)cc1,9.2 µM (active),–
COc1ccc(-c2cc(-c3ccc(F)cc3)nc3c2COc2ccccc2-3)cc1,–,-23.6
CCc1ccc(NC(=O)Cn2nnc(C(=O)NCc3ccc4c(c3)OCO4)c2N)cc1,–,-16.8
CCC(C)N(C(=O)Cn1nc(C)c([N+](=O)[O-])c1C)C1CCS(=O)(=O)C1 (stereo unspecified),–,-0.177
CN1CCCc2cc(C#N)c(=O)[nH]c21,–,-0.386
CCOC(=O)c1c(-n2cnnn2)sc(C)c1C,–,-3.42
Cc1ccc(Cl)cc1NC(=O)C1CCCN(c2cnccn2)C1 (stereo unspecified),–,-14.8

Compound,Potency,"activity change, negative = growth inhibition [%]"
Cc1cccc(N2CCN(c3ccc(C(N)=O)cc3[N+](=O)[O-])CC2)c1C,–,-4.39
S=C(NCc1ccco1)Nc1ccc2c(c1)OCCO2,–,-15.8
COc1ccccc1-c1ccnc(-n2ncc(C(=O)NCCCN3CCOCC3)c2C)n1,–,-3.07
CCOC(=O)CSc1nc2c(sc(=S)n2CCc2ccccc2)c(=O)n1Cc1ccco1,16.4 µM (active),–
COc1ccc(CC(=O)Nc2nc3n(n2)C(c2ccccc2)CC(=O)N3)cc1OC (stereo unspecified),–,-18.7
Cc1ccc(Cl)cc1NC(=O)C1CCN(S(C)(=O)=O)CC1,–,-1
CC(C)CC(=O)N1CCN(Cc2cccc(Cl)c2)CC1,–,-15.7
COc1ccccc1CN1CCN(Cc2cc(OC)c(OC)cc2OC)CC1,–,-29.9
Cc1cccc(OCC(=O)Nc2ccc(NC(=O)c3ccco3)c(C)c2)c1,16.4 µM (active),–
COc1cccc(CNC(=O)c2ccc3c(Cl)c4c(nc3c2)CCCC4)c1,23.1 µM (active),–
Cc1noc(C)c1CSc1nnc2ccc3ccccc3n12,–,-5.21
Cc1ccc(CNC(=O)CC(NC(=O)c2ccccc2)c2ccccc2)cc1 (stereo unspecified),–,11.7
CCOc1ccc(C(C)=O)cc1COC(=O)CNC(=O)c1cccs1,–,-6.35
Cc1cccc(C(=O)OCC(=O)Nc2ccc(F)cc2)c1,–,-23.4
COc1cc(OC)cc(-c2c(-c3cccs3)c3cc(-c4ccc(OC)cc4F)ccc3n2C)c1,14.6 µM (active),–
CC(C)c1ccc(NC(=O)CCN2C(=O)c3ccc([N+](=O)[O-])cc3C2=O)cc1,–,-9.27
Cc1ccc(-n2c(=O)cc(N3CCN(Cc4ccccc4)CC3)[nH]c2=O)cc1,–,-10.6
COc1cc2ccccc2cc1C(=O)Nc1cccc(-c2nc3ccccc3o2)c1,20.6 µM (active),–
Cc1ccccc1S(=O)(=O)NC(=O)C1(C)CCN1C(=O)Cc1ccc(Cl)cc1Cl (stereo unspecified),–,3.67
CC(=O)c1cnn(-c2cc(Oc3ccc(F)cc3)ncn2)c1C,–,-13.4
CCc1nn(CCCN2CCN(c3cccc(Cl)c3)CC2)c(=O)n1CCOc1ccccc1,15 µM (active) and 5.31 µM (active),–
Cc1c(OC(C)C(=O)N[C@@H](Cc2ccccc2)C(=O)O)ccc2c3c(c(=O)oc12)CCCC3 (stereo partly specified),–,2.69
CCn1nc(C)cc1C(=O)N1CCCC(C(=O)c2cccc(OC)c2)C1 (stereo unspecified),–,-29.3
COc1cccc(CSc2nc3nc(C)cc(C)n3n2)c1,–,-1.82
CSCCC(NC(=O)COc1ccccc1)C(=O)OCC(=O)c1cc2ccccc2o1 (stereo unspecified),–,-18
